Drawing on PubChem BioAssay (Tox21), this text covers Potency for 30 compounds.

Assay [1] is described as follows: qHTS assay to identify small molecule antagonists of the estrogen related receptor (ERR) signaling pathway from Tox21 library - cell viability counter screen (AID 1224834). Note: nearly all actives have a fitted effect of over 30% in size. Note: potency is the fitted concentration of half-maximal effect. The method, boiled down: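 ERR cells, 2,000/well; 6 h settle at 37 C/5% CO2; pin-tool compound transfer in DMSO; 17.5 h at 37 C; CellTiter-Fluor, 30 min; fluorescence intensity.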
The nature of assay [2]: qHTS assay to identify small molecule agonists of the constitutive androstane receptor (CAR) signaling pathway - cell viability counter screen (AID 1224836). Note: series mostly up to about 92 µM; nearly all actives have a fitted effect of over 45% in size. The method in brief:
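Viability read-out: CellTiter-Fluor fluorescence after 23 h compound exposure at 37 C/5% CO2 in double-stable HepG2-CYP2B6-hCAR cells, with PK11195 present at 0.75 uM final; compounds tested in 15-point titration.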
On the technique in general: Quantitative high-throughput screening tests each substance at several concentrations.

The nature of assay [3]: qHTS assay to identify small molecule antagonists of the estrogen related receptor signaling pathway with the pleiotropic PPARgamma coactivator (PGC) from Tox21 10K library - cell viability counter screen (AID 1224840; active = well fitted cell-killing curve with a large enough effect in the repeat runs, not every such curve was filed as active; note: nearly all actives have a fitted effect of over 40% in size; note: potency is the fitted concentration of half-maximal effect). The method in brief: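 Multiplexed viability counter screen in the PGC/ERR cell line: cells treated with DMSO-dissolved compounds for 17.5 hours at 37 C, then viability measured as CellTiter-Fluor fluorescence.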

Assay [4] can be described thus: qHTS assay to identify small molecule agonists of the estrogen related receptor signaling pathway with the pleiotropic PPARgamma coactivator (PGC) from Tox21 10K library (AID 1224842). Note: nearly all actives have a fitted effect of over 15% in size. The method in brief: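 Luminescence from One-Glo (30 min, room temperature) measured after PGC/ERR cells had 18 h at 37 C with pinned compound (23 nL in DMSO). Cells had been seeded at 2,000 per well and pre-incubated 6 h.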

The target of assay [5] is Luciferin 4-monooxygenase (Photinus pyralis) (UniProt P08659). In words: qHTS assay to identify small molecule inhibitors of firefly luciferase (AID 1224835). Note: nearly all actives have a fitted effect of over 25% in size. Note: potency is the fitted concentration of half-maximal effect. The method, boiled down:
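Inhibition of purified Photinus luciferase is measured by luminescence. Substrate levels (D-luciferin, ATP) sit at their KM values. Each compound is tested in a concentration series.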

Assay [6] addresses Nuclear receptor subfamily 1 group I member 3 (Homo sapiens) (UniProt Q14994). Briefly: qHTS assay to identify small molecule antagonists of the constitutive androstane receptor (CAR) signaling pathway (AID 1224838).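 Note: HepG2 cells stably expressing hCAR with CYP2B6 luciferase reporter stimulated by CITCO; nearly all actives have a fitted effect of over 40% in size.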 Note: potency is the fitted concentration of half-maximal effect. The method, boiled down:
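Antagonist mode used CITCO at a final 50 nM to activate CAR in human hepatoma HepG2 cells carrying stable hCAR and a 2.2 kb CYP2B6 promoter-luciferase construct. Compounds were tested at 15 concentrations over 24 h, with luminescence as the end point.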

For assay [7] the target is unchanged. In words: qHTS assay to identify small molecule agonists of the constitutive androstane receptor (CAR) signaling pathway (AID 1224839). Note: nearly all actives have a fitted effect of over 15% in size. Note: potency is the fitted concentration of half-maximal effect. The method in brief: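 Luminescence read-out (ONE-Glo, 30 min, room temperature) from double-stable HepG2-CYP2B6-hCAR cells exposed 24 h to 15-point compound series in presence of 0.75 uM PK11195 final.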
The nature of assay [8]: qHTS assay to identify small molecule antagonists of the constitutive androstane receptor (CAR) signaling pathway - cell viability counter screen (AID 1224837). Note: nearly all actives have a fitted effect of over 45% in size. Note: potency is the fitted concentration of half-maximal effect. The method, boiled down: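 Viability was measured with CellTiter-Fluor in a HepG2 line carrying stably transfected hCAR and a CYP2B6-2.2kb construct. Cells were exposed for 23 hr at 37 C to 15 compound concentrations with 50 nM CITCO as agonist.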

Assay [9] is described as follows: qHTS assay to identify small molecule antagonists of the estrogen related receptor signaling pathway with the pleiotropic PPARgamma coactivator (PGC) from Tox21 10K library (AID 1224841; call rule not given here; note: actives are mostly falling curves and most rising ones were filed inactive; nearly all actives have a fitted effect of over 50% in size; note: potency is the fitted concentration of half-maximal effect). The method in brief: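 Steps: plate 2,000 PGC/ERR cells per well; incubate 6 h at 37 C with 5% CO2; transfer compounds from DMSO stocks by pin tool; incubate 18 h at 37 C; add One-Glo; measure luminescence 30 min later.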

Inconclusive results are not listed. Calls of active or inactive are those of the source. Unless noted, calls come from the whole dose curve; as a rule, active = well fitted curve in the direction sought with a large enough effect in the repeat runs; inconclusive = weak or mixed curves; inactive = no such curve, though single readings can be large; an effect the other way counts as inactive or inconclusive.

Sequence of Luciferin 4-monooxygenase (Photinus pyralis) (P08659 whole entry, looked up): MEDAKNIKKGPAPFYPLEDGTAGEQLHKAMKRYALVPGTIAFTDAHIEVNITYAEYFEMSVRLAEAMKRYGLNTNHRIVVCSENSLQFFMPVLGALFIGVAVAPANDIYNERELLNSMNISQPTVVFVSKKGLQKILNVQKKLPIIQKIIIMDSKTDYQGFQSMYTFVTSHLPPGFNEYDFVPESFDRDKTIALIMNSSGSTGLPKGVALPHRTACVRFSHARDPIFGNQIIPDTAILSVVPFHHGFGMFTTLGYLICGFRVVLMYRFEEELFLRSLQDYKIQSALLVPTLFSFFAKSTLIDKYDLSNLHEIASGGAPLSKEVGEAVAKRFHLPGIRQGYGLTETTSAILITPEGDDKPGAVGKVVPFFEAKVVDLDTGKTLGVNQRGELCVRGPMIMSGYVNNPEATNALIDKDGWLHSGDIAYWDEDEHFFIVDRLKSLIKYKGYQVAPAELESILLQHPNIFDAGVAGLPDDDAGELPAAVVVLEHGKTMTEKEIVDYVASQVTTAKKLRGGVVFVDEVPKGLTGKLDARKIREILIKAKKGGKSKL
Sequence of Nuclear receptor subfamily 1 group I member 3 (Homo sapiens) (Q14994 whole entry, looked up): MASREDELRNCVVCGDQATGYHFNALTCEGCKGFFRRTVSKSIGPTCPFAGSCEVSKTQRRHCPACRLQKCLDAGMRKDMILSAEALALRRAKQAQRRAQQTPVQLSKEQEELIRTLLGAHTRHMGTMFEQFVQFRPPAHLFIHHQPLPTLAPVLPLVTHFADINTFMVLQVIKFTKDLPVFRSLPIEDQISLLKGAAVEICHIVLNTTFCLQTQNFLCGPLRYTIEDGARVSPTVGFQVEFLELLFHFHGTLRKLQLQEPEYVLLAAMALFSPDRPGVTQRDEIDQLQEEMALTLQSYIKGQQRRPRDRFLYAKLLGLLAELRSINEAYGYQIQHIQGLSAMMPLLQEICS

Regarding `CC1=Nc2ccc3ccccc3c2C1(C)C`, the Potency result in [1], in assay [2], in assay [3] and in assay [4] was “inactive” throughout.

As to `CC[C@]1(O)C[C@H]2CN(CCc3c([nH]c4ccccc34)[C@@](C(=O)OC)(c3cc4c(cc3OC)N(C=O)[C@H]3[C@@](O)(C(=O)OC)[C@H](OC(C)=O)[C@]5(CC)C=CCN6CC[C@]43[C@@H]65)C2)C1`, the Potency result in assay [5] and in [7] was “inactive” each time. For the same compound, the Potency in [6] was 0.211 µM (active).

As for `CC(C)(O)c1ccc(CNC(=O)c2cccnc2Oc2ccc3nonc3c2)cc1`, the Potency entry in assay [5], in assay [2], in assay [8], in [6] and in [4] was “inactive” in each case. Further, in [7], the Potency was 24.3 µM (active).

In the case of `O=[N+]([O-])c1ccc(Nc2ccc(Nc3ccccc3)c(S(=O)(=O)O)c2)c([N+](=O)[O-])c1`, the Potency entry in assay [5], in [8], in [6], in assay [7] and in [3] was “inactive” in each case.

For the compound `O=C1Cc2ccccc2N1c1c(Cl)cccc1Cl`, the Potency result in [5], in assay [2], in assay [8], in assay [6], in assay [3] and in [9] was “inactive” throughout. Further, the Potency result in assay [4] was “inactive”. For the same compound, the Potency in assay [7] is 30.6 µM (active).

Regarding `O=[N+]([O-])c1ccc(O/N=C/c2cc(Br)c(O)c(Br)c2)c([N+](=O)[O-])c1`, the Potency in [1] was 30.5 µM (active); in assay [3], 48.3 µM (active). For the same compound, in assay [6], the Potency result was “inactive”.

In the case of `OC[C@H]1O[C@@H](n2cnc3c(=S)nc[nH]c32)[C@H](O)[C@@H]1O`, the Potency result in [5], in assay [7], in assay [3], in [9] and in assay [4] was “inactive” throughout. The Potency in assay [6] was 1.88 µM (active).

Take `Oc1ccc(Cl)c2cccnc12`: the Potency result in [5], in [3] and in assay [4] was “inactive” throughout. Further, the Potency in assay [9] is 4.73 µM (active).

In the case of `O=c1c(O)c(-c2ccc(O)cc2)oc2cc(O)cc(O)c12`, the Potency entry in assay [2], in assay [8], in assay [6], in assay [3], in assay [9] and in assay [4] was “inactive” throughout.

As for `C=CC(=O)OCC1CC2CC1C1CCC(COC(=O)C=C)C21` (centres undefined), the Potency result in [5], in assay [2], in [8], in [6] and in assay [7] was “inactive” each time. The Potency in assay [3] was 68.6 µM (active).

As to `C/C=C(/C(=C/C)c1ccc(O)cc1)c1ccc(O)cc1`, the Potency result in assay [5], in assay [2], in assay [8], in [6], in assay [7] and in assay [3] was “inactive” throughout.

Consider `Nc1nc2ccc([N+](=O)[O-])cc2s1`, for which the Potency result in [6] is “inactive”.

Consider `COc1cc(C(=O)NCCCCCC(=O)O)cc(OC)c1OC`, for which the Potency result in [5], in assay [2], in assay [8], in assay [6], in assay [7] and in [3] was “inactive” each time. The Potency entry in assay [9] and in [4] was “inactive” each time.

For the compound `O=C(OCC(O)CO)c1ccccc1Nc1ccnc2cc(Cl)ccc12` (centres undefined), the Potency in assay [1] is 29.8 µM (active). Besides, the Potency result in assay [2], in assay [8], in [6], in assay [7], in assay [9] and in assay [4] was “inactive” each time.

`Clc1ccc(Nc2nnc(Cc3ccncc3)c3ccccc23)cc1`: the Potency entry in [6], in [3] and in assay [4] was “inactive” throughout. For the same compound, the Potency was 7.5 µM (active) in [7] and 13.3 µM (active) in assay [9].

On to `O=C=Nc1ccc(Cl)c(Cl)c1`, for which the Potency result in assay [1], in [2], in assay [8], in [6], in assay [7] and in assay [9] was “inactive” in each case. In addition, the Potency entry in [4] is “inactive”.

For `CCOc1ccc(Cc2nccc3cc(OCC)c(OCC)cc23)cc1OCC`, the Potency entry in assay [5], in [2], in assay [6], in [7] and in [3] was “inactive” throughout.

With `COC(=O)C1=C(C)NC(C)=C(C(=O)O[C@@H]2CCCN(Cc3ccccc3)C2)[C@@H]1c1cccc([N+](=O)[O-])c1`, the Potency result in [5], in assay [2], in [6], in assay [7], in assay [3] and in [4] was “inactive” throughout.

For the compound `CCOc1cccc(-n2cc(C(=O)N3CCN(c4cc(C(=O)O)c5ccccc5c4)CC3)nc2-c2ccc(C)cc2)c1`, the Potency entry in assay [5], in assay [2], in assay [8], in assay [6] and in assay [4] was “inactive” in each case.

As for `O=Cc1c2ccccc2c(Cl)c2ccccc12`, the Potency entry in assay [5], in [2], in [8] and in assay [4] was “inactive” throughout. Further, the Potency in assay [9] is 13.3 µM (active).

As to `CN(C(=O)CN(CCO)CC(=O)N(C)C(C)(C)Cc1ccccc1)C(C)(C)Cc1ccccc1`, the Potency entry in assay [5], in assay [2], in assay [8], in assay [6], in [7] and in [3] was “inactive” throughout. Also, the Potency result in assay [9] and in [4] was “inactive” in each case.

For the compound `C/C=C\C/C=C/CCCCCCCCOC(C)=O`, the Potency entry in [5], in [2], in [6], in assay [7], in assay [3] and in [4] was “inactive” in each case.

For the compound `O=C1c2ccccc2C(=O)C1(O)O`, the Potency entry in assay [5], in [7], in assay [3], in [9] and in assay [4] was “inactive” in each case.

For the compound `c1cc(N(CC2CO2)CC2CO2)ccc1Cc1ccc(N(CC2CO2)CC2CO2)cc1` (centres undefined), the Potency is 43.3 µM (active) in assay [1], 54.5 µM (active) in [8], 30.6 µM (active) in [3] and 27.3 µM (active) in [9]. Besides, the Potency result in assay [7] and in assay [4] was “inactive” throughout.

As to `CN1CC(=O)N2[C@H](c3ccc4c(c3)OCO4)c3[nH]c4ccccc4c3C[C@@H]2C1=O`, the Potency result in assay [5], in [2], in assay [6], in [7] and in [3] was “inactive” each time.

Consider `CC(C)C=O`, for which the Potency result in [1], in [2], in assay [6], in assay [3], in assay [9] and in [4] was “inactive” throughout.

Turning to `CS(=O)(=O)c1ccc(-c2cn3ccccc3n2)cc1`, the Potency entry in assay [1], in assay [2], in assay [6], in [3] and in assay [9] was “inactive” throughout. The Potency in assay [7] was 2.11 µM (active).

With `CC(C)C(O)(c1ccc(OC(F)(F)F)cc1)c1cncnc1` (centres undefined), the Potency entry in assay [1], in assay [2], in assay [6], in assay [7] and in assay [3] was “inactive” each time.

As to `CCOC(=O)[C@H](CCc1ccccc1)N[C@@H](C)C(=O)N(CC(=O)O)C1Cc2ccccc2C1`, the Potency entry in assay [5], in [2], in assay [8] and in [3] was “inactive” in each case.

For `COc1ccccc1NC(=O)c1cc2ccccc2cc1O`, the Potency in assay [5] is 17.8 µM (active); in assay [9] it was 15.4 µM (active). In addition, the Potency result in assay [2], in [8], in assay [6], in assay [3] and in assay [4] was “inactive” in each case.
